Source: PubChem BioAssay
ULK1 primary = ULK1 kinase inhibitors, primary screen, biochemical, AlphaScreen; AID 1259251, 2017; hit rate 1.9% among 30,000; AlphaScreen Atg13 phosphorylation by ULK1, luminescence; inhibition, % at 5.96 µM; in the data active = inhibition above about 43%;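 note: 0% = median of compound wells and 100% = no enzyme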
ASK1 primary = ASK1 kinase inhibitors, primary screen, biochemical, AlphaScreen | AID 1159602, 2016 | hit rate 0.99% among 22,000 | AlphaScreen MKK6 phosphorylation by ASK1, luminescence | inhibition, % at 7.44 µM | Mitogen-activated protein kinase kinase kinase 5 (Homo sapiens), Q99683; in the data active = inhibition above about 35%;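 note: 0% = median of compound wells and 100% = no enzyme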
AlphaScreen intf = AlphaScreen signal interference by compounds, dose response, artefact control for ASK1 inhibitor project, biochemical, TruHits beads; shares compounds with ASK1 primary; signal interference counterscreen; IC50, µM; hit rate 20% among 220; AID 1159604, 2016;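 active = IC50 of 10 µM or lower in the counterscreen; inactive = IC50 above 10 µM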;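 note: loss of AlphaScreen light from TruHits beads alone with no ASK1 enzyme present; potency of signal reduction so a low IC50 flags an assay artifact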
Starred values were filed as active, the others as inactive; i = inactive; x = no result shown; ! = a repeat was not active. A selection: hits, their analogues and other compounds. The true share with any hit is near 2.5%.

SMILES	ULK1 primary	ASK1 primary	AlphaScreen intf
CC(C)n1cnc2c(Nc3ccccc3)nc(Nc3ccc(N4CCOCC4)cc3)nc21	30.8	46.8*	>20.3
Cc1cc(NCCc2ccc(O)cc2)nc(Nc2cccc(N(C)C)c2)n1	-3.3	54.7*	8.99*
Nc1cccc(-c2cccc(C(=O)NCCc3ccc(O)cc3)c2)c1	-12.6	4.6	x
O=C(NCCc1ccc(O)cc1)C1CCN(c2ccc(Nc3ccc(N4CCOCC4)cc3)nn2)CC1	0.8	-9.2	x
O=C(Nc1ccc(N2CCOCC2)cc1)c1csc(Nc2ccc3ncccc3c2)n1	19.8	14.1	x
COc1ccc2c(c1)CC(C(=O)Nc1ccc(-c3cn[nH]c3)cc1OC1CCN(C)C1)CO2 (centres undefined)	-2.8	15.6	x
CN(C)c1cccc(Nc2nc(NCCO)c3ncn(C4CCCCC4)c3n2)c1	8.6	20.2	x
c1cc(-c2ccc3nonc3c2)nc(Nc2ccc(N3CCOCC3)cc2)n1	-0.2	13.9	x
CC(C(=O)Nc1cnn(-c2cccc(C(=O)Nc3ccc(N4CCOCC4)cc3)c2)c1)c1ccccc1 (centres undefined)	-12.3	-11.1	x
c1cc(-n2cnc3c(Nc4ccc5c(c4)OCO5)nc(Nc4ccc(N5CCOCC5)cc4)nc32)cs1	29.4	49.7*	i
Fc1cc(-c2nc(Nc3ccc(Cn4ccnc4)cc3)ncc2F)cc(N2CCOCC2)c1	25.6	13.3	x
CN1CCN(C(=O)c2ccc(Nc3nccc(-c4ccccc4)n3)cc2)CC1	-0.7	22.5	x
Nc1nc(Nc2ccc(N3CCOCC3)cc2)cc(NC2CCN(Cc3ccccc3)CC2)n1	19.2	43.0*!	>23.1
Cn1cccc(-c2ccc(Nc3nccc(-c4ccc5nc(C6CC6)[nH]c(=O)c5c4)n3)cc2)c1=O	36.9	-9.8	x
CC(C)N(CCNc1nc(NC2CCN(Cc3ccccc3)CC2)nc2c1ncn2-c1ccsc1)C(C)C	5.0	3.6	x
O=C1CCCN1CCCNc1ncnc2nc(Nc3ccc(N4CCOCC4)cc3)[nH]c12	6.7	-4.3	x
Cc1cc(Nc2cc(Nc3ccccc3C(N)=O)ccn2)ccc1N1CCOCC1	6.0	6.8	x
Cc1cnc(Nc2nc3ccccc3n2C)nc1Nc1ccc(N2CCOCC2)cc1	30.2	38.6*	>21.8
NC(=O)c1ccc(Nc2nccc(=O)[nH]2)cc1	-1.3	6.8	x
COc1ccc(CCNc2nc(Nc3cccc(N(C)C)c3)nc3c2ncn3C(C)C)cc1	8.9	37.1*	>20
COc1cc(NC(=O)c2cccc(-n3cc(NC(=O)Nc4c(C)cccc4Cl)cn3)c2)cc(OC)c1OC	-1.5	40.4*	>19.2
CN1CCN(c2ncn(-c3ccc(Nc4nccc(-c5cc(C#N)cc(N6CCC(O)CC6)c5)n4)cc3)n2)CC1	-50.8	41.0*	>19.2
COc1ccc(CCNC(=O)c2ccc3nc(-c4ccc(C(=O)N5CCN(C)CC5)cc4)sc3c2)cc1	7.7	20.4	x
c1cc(-n2cnc(N3CCOCC3)n2)ccc1Nc1ncc2ccc(-c3cn[nH]n3)cc2n1	59.2*	48.6*	>19.2
Cc1cc(Nc2ccc3c(c2)OCO3)nc(N2CCN(Cc3ccc4c(c3)OCO4)CC2)n1	0.8	36.5*	i
SMILES	ULK1 primary	ASK1 primary	AlphaScreen intf
COc1cc(Nc2nc(NCCN(C(C)C)C(C)C)c3[nH]cnc3n2)cc(OC)c1OC	9.8	4.6	x
Cc1cc(NC2CCN(Cc3ccccc3)CC2)nc(Nc2ccc(N3CCOCC3)cc2)n1	5.8	40.0*	i
c1cn(-c2ccc(Nc3nc4ncnc(Nc5ccc6c(c5)OCO6)c4[nH]3)cc2)cn1	11.0	39.2*	>21.9
Cc1cc(NC2CC2)nc(Nc2ccc(N3CCOCC3)cc2)n1	5.2	7.5	x
CC(C)n1cnc2c(NCc3cccc(C(F)(F)F)c3)nc(N3CCN(Cc4ccc5c(c4)OCO5)CC3)nc21	-15.9	37.0*	>20
Cc1cc(Nc2ccccc2)nc(N2CCN(Cc3ccc4c(c3)OCO4)CC2)n1	-22.9	10.9	x
O=C(Nc1ccc2nsnc2c1NC(=O)c1ccccc1)c1ccccc1	11.3	x	x
CCNc1nccc(NCCO)n1	4.6	-29.9	x
c1cc(-c2ccc3[nH]ncc3c2)nc(Nc2ccc(N3CCOCC3)cc2)n1	64.8*	37.7*	>19.2
COc1ccc(-c2c(F)ccc3cnc(Nc4ccc(-n5cnc(N6CCOCC6)n5)cc4)nc23)cc1F	32.7	13.5	x
Cc1ccc(NC(=O)CSc2ncc(CO)n2CC(=O)NCc2ccc(Cl)cc2)c(C)c1	-4.5	x	x
Cc1ccc(-c2ncn(-c3ccc(Nc4ncc(Cl)c(-c5ccnn5C)n4)cc3)n2)cn1	6.9	42.9*	>19.2
CC(C)n1cnc2c(Nc3ccc(N4CCOCC4)cc3)nc(Nc3ccc(-n4ccnc4)cc3)nc21	67.3*	36.0*	>19.1
N#Cc1cc(-c2ccnc(Nc3ccc(-n4cnc(N5CCOCC5)n4)cc3)n2)cc(N2CCCC(O)C2)c1 (centres undefined)	6.0	13.7	x
Oc1ccc(CCNc2ccnc(NCc3ccc4c(c3)OCO4)n2)cc1	-21.4	-3.8	x
c1ccc(-c2nc3ncnc(Nc4ccc(N5CCOCC5)cc4)c3[nH]2)cc1	-1.2	14.7	x
O=C(NCc1nc2ccccc2[nH]1)c1cccc(Nc2ccc3ncccc3c2)c1	1.2	-0.5	x
CCN(CC)C(=O)C1CCCN(c2nc(Nc3ccc(N4CCOCC4)cc3)c3ncn(Cc4ccc(C(F)(F)F)cc4)c3n2)C1 (centres undefined)	-17.4	56.0*	>20.1
COc1cc(Nc2ncnc3c2nc(-c2ccc(C(N)=O)cc2)n3C(C)C)cc(OC)c1OC	-6.0	-5.2	x
CCN(CC)C(=O)C1CCCN(c2nc(NCc3cccc(C(F)(F)F)c3)c3ncn(C(C)C)c3n2)C1 (centres undefined)	-5.1	17.0	x
CC(=O)Nc1ccc(Nc2cc(Nc3nccc4ccccc34)nc(N)n2)cc1	-21.4	3.8	x
C(=C\c1ccccc1)/CN1CCOc2ccc(-c3ccncc3)cc21	-0.9	18.6	x
CC(=O)c1cccc(-c2ncc(C)c(Nc3ccc(N4CCOCC4)cc3)n2)c1	18.7	14.9	x
COc1ccc2c(c1)CC(C(=O)Nc1ccc(-c3cn[nH]c3)cc1OCCOCc1ccccc1)CO2 (centres undefined)	17.3	42.9*	>19.2
O=C(NC1CC1)c1ccc(-c2nc(NCc3cccc(C(F)(F)F)c3)c3ncn(-c4ccccc4)c3n2)cc1	-5.6	44.7*	>19.9
SMILES	ULK1 primary	ASK1 primary	AlphaScreen intf
c1cc(N2CCOCC2)ccc1Nc1nc(NCCN2CCOCC2)c2ncn(C3CCCCC3)c2n1	0.4	15.5	x
O=C(NCc1cccc(C(F)(F)F)c1)c1cnc(-c2csc3ccccc23)s1	-12.0	-40.0	x
Fc1ccc(Nc2nccc(-c3cncc(N4CCOCC4)c3)n2)cc1	17.1	21.8	x
O=C1Cc2cc(NC(=O)c3ccc(Br)cc3)ccc2N1	-13.7	x	x
CS(=O)(=O)c1ccc2c(c1)CC(c1nc3ccc(-c4cn[nH]c4)cc3[nH]1)CO2 (centres undefined)	3.3	7.1	x
COc1cc2nc(Nc3nccc4ccccc34)nc(Nc3ccc(N4CCOCC4)cc3)c2cc1OC	10.4	36.2*	i
